Drawing on PubChem BioAssay AID651818 (Broad Institute, 2012), this text covers outcome for 22 compounds.

Measured potencies and affinities stand elsewhere. Inconclusive results are not listed. The source made the active and inactive calls. Rule as the data show it: inconclusive = activity change below about -55%; inactive = above that.

The experiment is described as follows: intracellular Trypanosoma cruzi inhibitors in host cells – cell-based, plate reader, cherry-pick samples, set 3, dose response (AID 651818). The settings on record: series mostly up to 10 µM.
With `Cc1cc(C(=O)Nc2cccc3c2O[C@@H](CN(C)C(=O)Nc2ccccc2)[C@@H](C)CN([C@H](C)CO)C3=O)n(C)n1`, the result was inactive. For `C[C@@H]1CN([C@H](C)CO)C(=O)c2cccc(NC(=O)c3ccncc3)c2O[C@@H]1CN(C)Cc1ccc(C(=O)O)cc1` the value was “inactive”; for `C[C@H](CO)N1C[C@H](C)[C@@H](CN(C)S(=O)(=O)c2ccc(Cl)cc2)Oc2c(NC(=O)C3CC3)cccc2C1=O`, “inactive”. As for `CC(C)NC(=O)Nc1cccc2c1O[C@@H](CN(C)Cc1ccc(C(F)(F)F)cc1)[C@@H](C)CN([C@H](C)CO)C2=O`, the result was inactive. With `C[C@@H]1CN([C@@H](C)CO)C(=O)c2cccc(NC(=O)c3cnccn3)c2O[C@@H]1CN(C)S(=O)(=O)c1cccs1`, the outcome was inactive. The result for `C[C@H](CO)N1C[C@H](C)[C@H](CN(C)C(=O)NC2CCCCC2)Oc2c(NS(=O)(=O)c3ccc(F)cc3)cccc2C1=O` reads “inactive”; that for `C[C@H](CO)N1C[C@H](C)[C@@H](CN(C)S(=O)(=O)c2ccc(F)cc2)Oc2c(NC(=O)c3cnccn3)cccc2C1=O`, “inactive”; that for `COc1ccc(S(=O)(=O)N(C)C[C@H]2Oc3c(NS(=O)(=O)c4ccc(F)cc4)cccc3C(=O)N([C@H](C)CO)C[C@H]2C)cc1`, “inactive”. For `Cc1noc(C)c1NC(=O)N(C)C[C@@H]1Oc2c(NC(=O)NC3CCCCC3)cccc2C(=O)N([C@@H](C)CO)C[C@@H]1C` the value was “inactive”; for `C[C@@H]1CN([C@@H](C)CO)C(=O)c2cccc(NS(=O)(=O)c3cn(C)cn3)c2O[C@H]1CN(C)C(=O)Nc1ccc(F)cc1`, “inactive”; for `C[C@H](CO)N1C[C@H](C)[C@@H](CN(C)S(=O)(=O)c2ccc(Cl)cc2)Oc2c(NC(=O)c3cnccn3)cccc2C1=O`, “inactive”.

Consider `Cc1ccc(S(=O)(=O)Nc2cccc3c2O[C@H](CN(C)C(=O)NC(C)C)[C@@H](C)CN([C@H](C)CO)C3=O)cc1`, for which the compound was classed as inactive. On to `CNC[C@H]1Oc2c(NS(=O)(=O)c3cccs3)cccc2C(=O)N([C@@H](C)CO)C[C@@H]1C`, for which the compound was classed as inactive. The result for `C[C@H](CO)N1C[C@H](C)[C@H](CN(C)S(C)(=O)=O)Oc2c(NS(=O)(=O)c3ccc(Cl)cc3)cccc2C1=O` reads “inactive”; that for `C[C@H](CO)N1C[C@H](C)[C@@H](CN(C)S(=O)(=O)c2ccc(F)cc2)Oc2c(NC(=O)C3CCOCC3)cccc2C1=O`, “inactive”. For the compound `COc1ccc(NC(=O)N(C)C[C@H]2Oc3c(NC(=O)C4CCCCC4)cccc3C(=O)N([C@H](C)CO)C[C@@H]2C)cc1`, the call was inactive. The result for `C[C@@H]1CN([C@@H](C)CO)C(=O)c2cccc(NC(=O)c3ccncc3)c2O[C@@H]1CN(C)C` reads “inactive”; that for `Cc1ccc(S(=O)(=O)N(C)C[C@H]2Oc3c(NC(=O)Nc4c(C)noc4C)cccc3C(=O)N([C@@H](C)CO)C[C@H]2C)cc1`, “inactive”.

`C[C@H](CO)N1C[C@H](C)[C@H](CN(C)C(=O)Nc2ccccc2)Oc2c(NC(=O)Nc3ccc(C(F)(F)F)cc3)cccc2C1=O`: the compound was classed as inactive. Consider `C[C@@H]1CN([C@@H](C)CO)C(=O)c2cccc(NC(=O)Nc3ccccc3)c2O[C@@H]1CN(C)S(=O)(=O)c1cn(C)cn1`, for which the compound was classed as inactive.

With `C[C@H](CO)N1C[C@H](C)[C@H](CN(C)Cc2ccc3c(c2)OCO3)Oc2c(NC(=O)Nc3ccc(F)cc3)cccc2C1=O`, the call was inactive.

For `Cc1noc(C)c1S(=O)(=O)N(C)C[C@@H]1Oc2c(NS(=O)(=O)c3cn(C)cn3)cccc2C(=O)N([C@H](C)CO)C[C@@H]1C`, the outcome was inactive.
